Experimental data published in PubChem BioAssay (NCATS).
Results filed as inconclusive are left out. Where a call stands in place of a potency, no number is given. Activity calls are given as the source filed them. Unless noted, calls follow the shape of the dose curve; as a rule, active = well fitted activation curve with a large enough effect; inconclusive = small, poorly fitted or top-dose-only effect; inactive = flat fitted curve, though single readings scatter.

Tests used:
[1] = qHTS Assay for Identification of Small Molecule Agonists for Hypoxia Response Element Signaling Pathway (AID 914; active = well fitted activation curve with a large enough effect in the signal ratio, with a control signal flat, not every such curve was filed as active; the % refers to the signal ratio); settings: ME-180 (cervical carcinoma) HRE-bla reporter, beta-lactamase ratio, CoCl2, 17 h; activation: stronger effect = higher value
Procedure, shortened: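 AC50 values come from titration-series %Activity, taken as the 460/530nm ratio of CCF4 fluorescence (excitation 405nm). CellSensor HRE-bla ME-180 cells were treated 17 hours at 37 C with compound plus an EC50 level of CoCl2.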

[2] = Confirmation and Secondary Assay for Modulators of Hemoglobin Beta Chain Splicing at IVS2 654 locus (AID 910);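 also: HeLa cells stably carrying EGFP split by mutant beta-globin IVS2-654 intron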
Procedure, shortened: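 HeLa cells stably expressing EGFP interrupted by β-globin IVS2-654 intron, seeded overnight in Opti-MEM/2% FCS, then treated 2 days at 37 °C. Restored splicing read as total peak GFP intensity per well by laser scanning cytometry (488 nm excitation, 500–520 nm emission); 500 nM antisense PNA as control.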

[3] = Confirmation and Secondary Assay for Modulators of Hemoglobin Beta Chain Splicing at IVS2 705 locus (AID 930);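 also: HeLa cells stably expressing the EGFP-705 splicing reporter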
Procedure, shortened: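 Restored EGFP fluorescence after 2-day compound exposure reports splicing correction in IVS2-705 EGFP reporter HeLa cells; positive control was 500 nM splice-blocking PNA oligo. Signal measured as well total peak GFP intensity (488 nm excitation).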

[4] = qHTS profiling of the MIPE4 collection as inhibitors of Plasmodium falciparum (3D7) proliferation (AID 743344; call rule not given here); settings: P. falciparum 3D7 in erythrocytes, SYBR Green DNA fluorescence, 72 h; at 9.64 µM (top of the series)
Procedure, shortened: (§1)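 Erythrocytes infected with P. falciparum (0.3% parasitemia, 2.5% hematocrit) incubated with compounds 72 h at 37 C, 5% CO2. Lysis with saponin/Triton buffer containing SYBR Green I, overnight at room temperature in the dark; DNA fluorescence (485/535 nm) normalised to 0.29 uM artemisinin and DMSO.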

[5] = qHTS profiling of the MIPE4 collection as inhibitors of Plasmodium falciparum (DD2) proliferation (AID 743345; call rule not given here); settings: P. falciparum Dd2 in erythrocytes, SYBR Green DNA, 72 h; at 9.64 µM (top of the series)
Procedure, shortened: as §1

[6] = qHTS profiling of the MIPE4 collection as inhibitors of Plasmodium falciparum (DD2) proliferation (Rep 2) (AID 743346; call rule not given here); settings: P. falciparum Dd2 in erythrocytes, SYBR Green DNA, 72 h; at 9.64 µM (top of the series)
Procedure, shortened: as §1

[7] = qHTS profiling of the MIPE4 collection as inhibitors of Plasmodium falciparum (HB3) proliferation (AID 743347; call rule not given here); settings: P. falciparum HB3 in erythrocytes, SYBR Green DNA, 72 h; at 9.64 µM (top of the series)
Procedure, shortened: as §1

COc1ccc([C@@H]2CC(=O)c3c(O)cc(O[C@H]4O[C@@H](CO[C@H]5O[C@@H](C)[C@@H](O)[C@@H](O)[C@@H]5O)[C@@H](O)[C@@H](O)[C@@H]4O)cc3O2)cc1O
activation [1]: -3.87% (inactive)

CC(C)(N=NC(C)(C)C(=N)N)C(=N)N
Potency [2]: inactive
Potency [3]: inactive

C[C@@H]1Cc2ccccc2N1NC(=O)c1ccc(Cl)c(S(N)=O)c1 (stereo partly drawn)
activation [1]: 7.68% (inactive)

CO[C@H]1C=CO[C@]2(C)Oc3c(C)c(O)c4c(O)c(c5c(c4c3C2=O)NC2(CCN(CC(C)C)CC2)N=5)=NC(=O)C(C)=CC=C[C@@H](C)[C@@H](O)[C@@H](C)[C@@H](O)[C@@H](C)[C@@H](OC(C)=O)[C@@H]1C
parasite growth, % of DMSO control [4]: 68.3%
parasite growth remaining, % of DMSO control (lower = more inhibition) [5]: 68.3%
parasite growth, % of control (lower = inhibition) [6]: 36%
growth, % of control [7]: 93.1%

COc1cc2c(cc1OC)-c1cc3ccc(OC)c(OC)c3c[n+]1CC2
Potency [2]: inactive
Potency [3]: inactive

N#Cc1cccc(-c2cncnc2-n2ccnc2)c1
Potency [3]: inactive

CO/N=C(\C(=O)N[C@@H]1C(=O)N2C(C(=O)O)=C(COC(N)=O)CS[C@@H]12)c1ccco1
activation [1]: 3.41% (inactive)

Cc1noc(C)c1-c1nc(Nc2ccncc2)c2ccccc2n1
Potency [2]: inactive
Potency [3]: inactive

CN(C)c1ccc(-c2nccc(NCc3ccccc3)n2)cc1
Potency [2]: inactive
Potency [3]: inactive

COc1ccc(CNc2ncncc2-c2ccccc2CN(C)C)c(OC)c1
Potency [2]: inactive
Potency [3]: inactive
